From PubChem BioAssay (NCATS)
Inconclusive results are not listed. Activity calls are given as the source filed them. The call rests on the fitted dose curve.

The compounds below were run against Peroxisome proliferator-activated receptor delta (Homo sapiens) (UniProt Q03181) (assay: qHTS assay for small molecule agonists of peroxisome proliferator-activated receptor delta signaling (AID 588534)). Conditions: HEK293T PPARdelta-UAS-bla, beta-lactamase ratio, 18 h; series mostly up to 76.7 µM.
Outline: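 Fluorescence from CCF4 substrate cleavage by beta-lactamase reporter, read 2 hrs at RT, measured agonist activity. Compounds were tested with 18 hrs exposure at 37 C. Concentration-response data fitted to Hill equation.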

Chain of Peroxisome proliferator-activated receptor delta (Homo sapiens) (Q03181 whole entry, looked up): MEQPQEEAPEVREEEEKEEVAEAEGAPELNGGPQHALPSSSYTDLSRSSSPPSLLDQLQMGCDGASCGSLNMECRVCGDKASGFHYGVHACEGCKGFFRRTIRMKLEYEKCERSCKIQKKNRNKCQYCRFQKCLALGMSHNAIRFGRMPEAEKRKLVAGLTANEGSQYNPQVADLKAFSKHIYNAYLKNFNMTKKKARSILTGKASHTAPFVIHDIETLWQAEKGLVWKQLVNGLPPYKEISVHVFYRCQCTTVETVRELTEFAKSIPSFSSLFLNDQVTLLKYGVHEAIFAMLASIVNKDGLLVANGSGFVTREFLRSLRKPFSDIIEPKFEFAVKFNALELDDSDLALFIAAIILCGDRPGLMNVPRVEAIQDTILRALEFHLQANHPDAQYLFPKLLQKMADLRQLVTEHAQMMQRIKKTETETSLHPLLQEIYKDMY

SMILES | outcome
CC(=O)Oc1ccc(C(c2ccc(OC(C)=O)cc2)c2ccccn2)cc1 | inactive
COP(=O)(OC)OC=C(Cl)Cl | inactive
CN(C)CCC(c1ccccc1)c1ccccn1 (stereo not given) | inactive
CCCCCCCCCCCC[N+](C)(C)CCOc1ccccc1 | inactive
CNC(=O)Oc1ccc2c(c1)[C@]1(C)CCN(C)[C@@H]1N2C | inactive
O=C1C(c2[nH]c3ccccc3c2O)=Nc2ccccc21 | inactive
C#C[C@]1(O)CC[C@H]2[C@@H]3CCc4cc(O)ccc4[C@H]3CC[C@@]21C | inactive
CCN(CC)C(=O)c1cccc(C)c1 | inactive
Oc1ccc(/C=C/c2cc(O)cc(O)c2)cc1 | inactive
Cc1cc(C(C)(C)C)c(O)c(C(C)(C)C)c1 | inactive
CN(C)C(=O)Nc1ccc(Cl)c(Cl)c1 | inactive
CC(O)COc1ccccc1 (stereo not given) | inactive
O=C1c2cccc(O)c2C(=O)c2c(O)cccc21 | inactive
COc1cccc2c1C(=O)c1c(O)c3c(c(O)c1C2=O)C[C@@](O)(C(C)=O)C[C@@H]3O[C@H]1C[C@H](N)[C@H](O)[C@H](C)O1 | inactive
CCCCCCCCCCCCCCCC[n+]1ccccc1 | inactive
CNC(=O)Oc1cccc2ccccc12 | inactive
N[C@@H](Cc1c[nH]c2ccc(O)cc12)C(=O)O | inactive
CC(=O)[C@@]1(O)CC[C@H]2[C@@H]3CCC4=CC(=O)CC[C@]4(C)[C@H]3CC[C@@]21C | inactive
NCCNc1cccc2ccccc12 | inactive
C[C@@H]1C[C@@H]([C@H](O)CC2CC(=O)NC(=O)C2)C(=O)[C@@H](C)C1 | inactive
